The source of these data is PubChem BioAssay (EPA / NIEHS).

The structures appear in SMILES notation. Activity calls are given as the source filed them. The calls were made as follows: active = hit-call score of the fitted dose curve at least 0.9, where 1 is the maximum; inactive = score below 0.9.

As a reminder, the AC50 is the midpoint of the concentration-response curve, whichever way the signal moves.

Read-out in assay [1]: Matrix Metallopeptidase 9 (MMP9), MMP9 (gene 4318)
As to the kind of experiment: BSK_KF3CT_MMP9: BioMAP Diversity Plus: KF3CT Assay for Matrix Metallopeptidase 9 (MMP9) Biomarker Activity (AID 2283074).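 As to AC50: MMP9 protein level quantified by ELISA in the co-culture.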 The following applies: primary human keratinocytes with fibroblasts; actives raise or lower the signal. In short, it runs like this:
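Keratinocyte plus foreskin fibroblast human primary skin co-culture was dosed with chemical and MMP-9 was quantified by ELISA 24 h later. Bidirectional curve fitting used DMSO as negative control and activity baseline.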

Read-out in assay [2]: urokinase plasminogen activator (uPA), PLAU (gene 5328)
As to the kind of experiment: BSK_KF3CT_uPA: BioMAP Diversity Plus: KF3CT Assay for urokinase plasminogen activator (uPA) Biomarker Activity (AID 2283075). The note with it: primary human keratinocytes with fibroblasts; actives raise or lower the signal. In short, it runs like this: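 Human keratinocyte plus foreskin fibroblast primary co-culture exposed to chemical for 24 h. uPA levels were quantified by ELISA, and activity was fitted bidirectionally against a DMSO negative-control baseline.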

Read-out in assay [3]: CD40, CD40 (gene 958)
As to the kind of experiment: BSK_LPS_CD40: BioMAP Diversity Plus: LPS Assay for CD40 Biomarker Activity (AID 2283076). The following applies: primary human HUVEC with PBMC; actives raise or lower the signal. In short, it runs like this: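 Using a multiplexed primary human co-culture (umbilical vein endothelium plus PBMC), CD40 was read by ELISA 24 h after dosing, with cytotoxicity tracked by sulforhodamine B staining of parallel cultures and activity fitted bidirectionally versus DMSO.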

Read-out in assay [4]: E-selectin (Homo sapiens) (UniProt P16581)
Briefly: BSK_LPS_Eselectin: BioMAP Diversity Plus: LPS Assay for Eselectin Biomarker Activity (AID 2283077). The note with it: primary human HUVEC with PBMC; actives raise or lower the signal. In short, it runs like this:
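Dose chemical onto LPS-driven HUVEC/PBMC co-culture; after 24 h, run ELISA for E-selectin; fit up- and down-going responses relative to DMSO control.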

Read-out in assay [5]: Interleukin-8 (IL8), CXCL8 (gene 3576)
Briefly: BSK_LPS_IL8: BioMAP Diversity Plus: LPS Assay for Interleukin-8 (IL8) Biomarker Activity (AID 2283078). The following applies: primary human HUVEC with PBMC; actives raise or lower the signal. In short, it runs like this: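 In this LPS system, chemical-treated human umbilical vein endothelium/PBMC co-cultures were harvested at 24 h for IL-8 ELISA.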

The nature of assay [6]: BSK_LPS_SRB: Viability Assessment in the BioMAP Diversity Plus: LPS Assay (AID 2283079).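 Also: total protein by sulforhodamine B absorbance as a cytotoxicity measure; measured one day after compound addition; fitted in both directions against DMSO so loss or gain of signal counts.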 The note with it: primary human HUVEC with PBMC. In short, it runs like this: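 Cytotoxicity endpoint in human endothelial–PBMC co-culture: 24 h exposure, then SRB (0.1%) staining, 560 nm read.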
Read-out in assay [7]: Interleukin-1 alpha (IL1a), IL1A (gene 3552)
As to the kind of experiment: BSK_LPS_IL1a: BioMAP Diversity Plus: LPS Assay for Interleukin-1 alpha (IL1a) Biomarker Activity (AID 2283080). The following applies: primary human HUVEC with PBMC; actives raise or lower the signal. In short, it runs like this: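 Primary human HUVEC and PBMC co-culture stimulated with LPS is dosed and harvested at 24 h. Both increases and decreases in ELISA-measured IL-1a are scored relative to DMSO.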

Read-out in assay [8]: Monocyte Chemoattractant Protein-1 (MCP1), CCL2 (gene 6347)
As to the kind of experiment: BSK_LPS_MCP1: BioMAP Diversity Plus: LPS Assay for Monocyte Chemoattractant Protein-1 (MCP1) Biomarker Activity (AID 2283081).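 As to AC50: secreted MCP-1 protein quantified by ELISA in culture supernatant.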 The following applies: primary human HUVEC with PBMC; actives raise or lower the signal. In short, it runs like this: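 Values derive from bidirectional fitting against DMSO of ELISA-measured MCP-1 in a human primary endothelial and mononuclear cell co-culture, 24 h after chemical addition under LPS activation.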

Assay [9] is described as follows: BSK_LPS_PGE2: BioMAP Diversity Plus: LPS Assay for Prostaglandin E2 (PGE2) Biomarker Activity (AID 2283082).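 As to AC50: secreted prostaglandin E2 measured by ELISA in LPS-stimulated co-culture.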 The following applies: primary human HUVEC with PBMC; actives raise or lower the signal. In short, it runs like this:
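LPS-activated HUVEC/PBMC co-culture; cmpd dosed, 24 h; PGE2 by ELISA; bidirectional fit vs DMSO; SRB (0.1%, TCA-fixed, 560 nm) in parallel plates for overt cytotox.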

Read-out in assay [10]: Macrophage colony-stimulating factor (MCSF), CSF1 (gene 1435)
Briefly: BSK_LPS_MCSF: BioMAP Diversity Plus: LPS Assay for Macrophage colony-stimulating factor (MCSF) Biomarker Activity (AID 2283083). The following applies: primary human HUVEC with PBMC; actives raise or lower the signal. In short, it runs like this: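 Bidirectional fit versus DMSO of ELISA-measured M-CSF in co-cultured human umbilical vein endothelial cells and PBMC, sampled 24 h after dosing.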

Read-out in assay [11]: Tissue Factor, F3 (gene 2152)
As to the kind of experiment: BSK_LPS_TissueFactor: BioMAP Diversity Plus: LPS Assay for Tissue Factor Biomarker Activity (AID 2283084). The note with it: primary human HUVEC with PBMC; actives raise or lower the signal. In short, it runs like this:
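Read-out: CD142 ELISA, 24 h. System: LPS-driven human endothelial/PBMC co-culture. Analysis: up- or down-signal fitted against DMSO.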

Read-out in assay [12]: Tumor necrosis factor (Homo sapiens) (UniProt P01375)
As to the kind of experiment: BSK_LPS_TNFa: BioMAP Diversity Plus: LPS Assay for Tumour Necrosis Factor alpha (TNFa) Biomarker Activity (AID 2283085). The note with it: primary human HUVEC with PBMC; actives raise or lower the signal. In short, it runs like this:
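Read-out is ELISA of TNFa in primary human endothelial cell–PBMC co-cultures at 24 h after compound. Activity in either direction was fitted against DMSO.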

Read-out in assay [13]: Vascular cell adhesion molecule 1 (VCAM1), VCAM1 (gene 7412)
Briefly: BSK_LPS_VCAM1: BioMAP Diversity Plus: LPS Assay for Vascular cell adhesion molecule 1 (VCAM1) Biomarker Activity (AID 2283086). The note with it: primary human HUVEC with PBMC; actives raise or lower the signal. In short, it runs like this: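 HUVEC + PBMC co-culture, LPS system; compound 24 h; VCAM-1 by ELISA; bidirectional fit vs DMSO control; parallel SRB (0.1%, TCA-fixed, 560 nm) for cytotoxicity.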

Read-out in another assay: CD38, CD38 (gene 952)
As to the kind of experiment: BSK_SAg_CD38: BioMAP Diversity Plus: SAg Assay for CD38 Biomarker Activity (AID 2283087). The following applies: primary human HUVEC with PBMC; actives raise or lower the signal. In short, it runs like this: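 Human HUVEC plus PBMC co-culture stimulated with superantigen; CD38 measured by ELISA 24 h after chemical dosing. Fluorescence read-out, bidirectional fit against DMSO; cytotoxicity tracked in parallel by SRB and Alamar Blue.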

Read-out in assay [14]: CD40, CD40 (gene 958)
As to the kind of experiment: BSK_SAg_CD40: BioMAP Diversity Plus: SAg Assay for CD40 Biomarker Activity (AID 2283088). The following applies: primary human HUVEC with PBMC; actives raise or lower the signal. In short, it runs like this: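 Endpoint derived by fitting increases or decreases versus DMSO controls. CD40 is detected by fluorescence ELISA in a human vascular co-culture of endothelium and PBMC at 24 h.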

Read-out in another assay: CD69, CD69 (gene 969)
Briefly: BSK_SAg_CD69: BioMAP Diversity Plus: SAg Assay for CD69 Biomarker Activity (AID 2283089).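 As to AC50: cell surface CD69 protein quantified by ELISA with fluorescence detection.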 The following applies: primary human HUVEC with PBMC; actives raise or lower the signal. In short, it runs like this: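 Endothelial/PBMC co-culture; chemical added; 24 h incubation; CD69 ELISA with fluorescence detection; bidirectional fit vs DMSO.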

Read-out in assay [15]: Monocyte Chemoattractant Protein-1 (MCP1), CCL2 (gene 6347)
Briefly: BSK_SAg_MCP1: BioMAP Diversity Plus: SAg Assay for Monocyte Chemoattractant Protein-1 (MCP1) Biomarker Activity (AID 2283090). The following applies: primary human HUVEC with PBMC; actives raise or lower the signal. In short, it runs like this: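 MCP-1 levels in the endothelial–PBMC SAg co-culture were quantified by ELISA at 24 h post-dosing; both increases and decreases versus DMSO scored. Cytotoxicity monitored by SRB total protein in parallel cultures.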

Read-out in assay [16]: E-selectin (Homo sapiens) (UniProt P16581)
As to the kind of experiment: BSK_SAg_Eselectin: BioMAP Diversity Plus: SAg Assay for Eselectin Biomarker Activity (AID 2283091). The following applies: primary human HUVEC with PBMC; actives raise or lower the signal. In short, it runs like this: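 Endpoint values derive from bidirectional fitting relative to DMSO, using ELISA-measured E-selectin in a human vascular co-culture (umbilical vein endothelium plus PBMC) sampled 24 h after dosing.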

Read-out in assay [17]: Monokine induced gamma interferon (MIG), CXCL9 (gene 4283)
Briefly: BSK_SAg_MIG: BioMAP Diversity Plus: SAg Assay for Monokine induced gamma interferon (MIG) Biomarker Activity (AID 2283092). The following applies: primary human HUVEC with PBMC; actives raise or lower the signal. In short, it runs like this: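 Measures CXCL9 protein by ELISA in a human vascular primary-cell co-culture (umbilical vein endothelium with PBMC) 24 h after chemical addition. Activity is scored up or down from the DMSO control.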

Chain of Tumor necrosis factor (Homo sapiens) (P01375 whole entry, looked up): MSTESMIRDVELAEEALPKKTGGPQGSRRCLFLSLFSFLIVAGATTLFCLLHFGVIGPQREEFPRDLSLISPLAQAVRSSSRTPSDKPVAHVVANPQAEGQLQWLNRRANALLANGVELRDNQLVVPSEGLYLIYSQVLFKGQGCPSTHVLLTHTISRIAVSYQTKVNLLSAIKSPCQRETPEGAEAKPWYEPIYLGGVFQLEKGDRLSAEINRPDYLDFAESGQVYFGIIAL
Chain of E-selectin (Homo sapiens) (P16581 whole entry, looked up): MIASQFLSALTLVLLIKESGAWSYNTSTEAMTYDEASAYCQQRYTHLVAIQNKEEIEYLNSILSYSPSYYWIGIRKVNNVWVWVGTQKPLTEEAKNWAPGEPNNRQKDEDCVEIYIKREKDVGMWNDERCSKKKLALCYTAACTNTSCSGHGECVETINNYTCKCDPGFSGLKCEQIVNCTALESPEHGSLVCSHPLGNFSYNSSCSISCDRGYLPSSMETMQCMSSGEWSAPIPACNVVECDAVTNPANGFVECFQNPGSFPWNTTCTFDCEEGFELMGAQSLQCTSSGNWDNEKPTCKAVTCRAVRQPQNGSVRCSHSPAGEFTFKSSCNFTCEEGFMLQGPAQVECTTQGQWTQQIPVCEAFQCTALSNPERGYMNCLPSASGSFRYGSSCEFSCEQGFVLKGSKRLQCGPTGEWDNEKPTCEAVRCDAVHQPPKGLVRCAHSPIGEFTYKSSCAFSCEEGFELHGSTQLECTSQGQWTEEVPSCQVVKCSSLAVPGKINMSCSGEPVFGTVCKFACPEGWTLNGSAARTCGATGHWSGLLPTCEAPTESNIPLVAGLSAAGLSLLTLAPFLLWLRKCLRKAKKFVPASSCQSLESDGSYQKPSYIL

Take `c1ccc2ccccc2c1`: the outcome is “inactive” in assay [1]; “inactive” in assay [2]; “inactive” with CD40, CD40 (gene 958) [3]; “inactive” in assay [4]; “inactive” in assay [5]; “inactive” in assay [6]. For the same molecule, the outcome in assay [7], in [8], in assay [9], in assay [10], in [11] and in assay [12] was inactive. Moreover, the outcome is “inactive” in assay [13]; “inactive” in the assay with CD38, CD38 (gene 952); “inactive” with CD40, CD40 (gene 958) [14]; “inactive” with CD69, CD69 (gene 969); “inactive” in [15]; “inactive” in assay [16]. Moreover, the result in assay [17] was inactive.
For the molecule `CCCOC(=O)c1cc(O)c(O)c(O)c1`, the outcome was “inactive” in assay [1]; “inactive” with CD40, CD40 (gene 958) [3]; “inactive” in assay [4]; “inactive” in assay [5]; “inactive” in assay [6]; “inactive” in assay [7]. Besides, the outcome is “inactive” in assay [8]; “inactive” in assay [10]; “inactive” in assay [11]; “inactive” in [12]; “inactive” in assay [13]; “inactive” with CD38, CD38 (gene 952). In addition, the outcome with CD40, CD40 (gene 958) [14] is “inactive”; with CD69, CD69 (gene 969), “inactive”. For the same molecule, the AC50 is 3.97 µM (active) in assay [2], 4.97 µM (active) in [9], 29 µM (active) in assay [15] and 14.3 µM (active) in assay [16].
Regarding `O=c1[nH]sc2ccccc12`, the AC50 in assay [1] was 31.2 µM (active); in assay [2], 33 µM (active); with CD40, CD40 (gene 958) [3] it was 7.06 µM (active); in assay [4], 25.9 µM (active); in assay [5] it was 22.1 µM (active); in [6] it was 25.7 µM (active). The concentration at half-maximal activity (AC50) in assay [7] was 8.77 µM (active); in assay [8] it was 17.6 µM (active); in assay [9], 3.94 µM (active); in assay [10], 12 µM (active); in assay [11], 17.7 µM (active); in assay [12], 9.18 µM (active). Moreover, the AC50 in assay [13] is 9.14 µM (active); with CD38, CD38 (gene 952), 8.45 µM (active); with CD40, CD40 (gene 958) [14] it was 7.92 µM (active); in the assay with CD69, CD69 (gene 969), 13.1 µM (active); in assay [15] it was 15.3 µM (active); in assay [16], 12.3 µM (active). For the same molecule, the half-maximal activity concentration (AC50) in assay [17] is 28.8 µM (active).
For `CC(C)(c1cc(Br)c(O)c(Br)c1)c1cc(Br)c(O)c(Br)c1`, the AC50 in [1] is 3.69 µM (active); in [2], 3.65 µM (active); with CD40, CD40 (gene 958) [3], 24.1 µM (active); in [4] it was 28.7 µM (active); in assay [5] it was 30.3 µM (active); in assay [6] it was 29.8 µM (active). Moreover, the AC50 in assay [7] was 29.9 µM (active); in [8], 29.1 µM (active); in assay [10], 23.5 µM (active); in [11], 30.1 µM (active); in assay [12], 19.1 µM (active); in [13] it was 26.7 µM (active). The AC50 with CD38, CD38 (gene 952) was 27.9 µM (active); in the assay with CD40, CD40 (gene 958) [14], 23 µM (active); with CD69, CD69 (gene 969), 28.4 µM (active); in assay [15], 29 µM (active); in [16] it was 22.1 µM (active); in assay [17] it was 36.1 µM (active). In assay [9], the outcome was inactive.
